DAX1 inh-1: DAX1 (NR0B1) inhibition, primary screen; HEK293T StAR-luciferase reporter, SF-1/DAX-1 repression relief; inhibition, % at 6.8 µM; hit rate 1.1% among 370,000;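 active = inhibition above the mean over all tested compounds plus 3 SD, cut at about 3.6% in these data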;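 note: 0% = DAX-1 cells with DMSO and 100% = cells lacking DAX-1 with DMSO; higher inhibition means more luminescence from relief of DAX-1 repression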
ssDAF12 agonist: S. stercoralis DAF-12 activation, primary screen; activation, % at 6.8 µM; HEK293 ssDAF-12/GRIP1 lit1-tk-luc reporter, luminescence; % of 3 µM dafachronic acid response; hit rate 1% among 370,000;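 active = activation above the mean over all tested compounds plus 3 SD, cut at about 0.9% in these data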;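 note: 0% = DMSO-only wells and 100% = 3 µM delta7-dafachronic acid wells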
DAX1 inh-2: NR0B1 (DAX1) inhibition; AID 504766; HEK293 Gal4-DAX1 luciferase reporter, luminescence; hit rate 0.99% among 340,000; inhibition, % at 6.75 µM; P51843;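 active = inhibition above the mean over all tested compounds plus 3 SD, cut at about 4.2% in these data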;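 note: 0% = DAX1-transfected cells with DMSO and 100% = empty-vector control cells with DMSO; inhibition shows as a rise in luminescence from relieved DAX1 repression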
Target sequence (P51843 207-470 limits assumed): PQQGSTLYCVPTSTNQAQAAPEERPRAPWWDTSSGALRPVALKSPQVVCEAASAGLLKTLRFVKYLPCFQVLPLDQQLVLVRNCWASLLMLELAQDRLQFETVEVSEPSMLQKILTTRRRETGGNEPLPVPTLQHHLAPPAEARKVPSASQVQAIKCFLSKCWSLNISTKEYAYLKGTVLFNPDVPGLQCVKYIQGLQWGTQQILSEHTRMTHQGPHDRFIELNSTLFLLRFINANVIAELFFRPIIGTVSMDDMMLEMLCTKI
hcDAF12 agonist: H. contortus DAF-12 activation, primary screen; HEK293 hcDAF-12 lit1-tk-luc reporter, luminescence; 0% DMSO, 100% Δ7-dafachronic acid; activation, % at 6.8 µM; hit rate 1.4% among 370,000;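 active = activation above the mean of all tested compounds plus 3 SD, cut at about 5.5% in these data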;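 note: 100% = response to 3 µM Δ7-dafachronic acid high control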
hgDAF12 agonist: hgDAF-12 agonism, primary luciferase screen; activation, % at 6.8 µM; AID 687014; HEK293 GAL4-hgDAF12 UAS-luciferase reporter, agonist luminescence; normalized to butyrate control; hit rate 1.8% among 370,000;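 active = activation above a cutoff set at the mean of all screened compounds plus 3 SD, cut at about 10% in these data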;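 note: 0% = DMSO wells and 100% = sodium butyrate wells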
* = called active by the depositor; / = no result shown. Rows were chosen to be rich in hits. Some 4.1% of all compounds tested hit in one or more screens of this group.

SMILES	DAX1 inh-1	ssDAF12 agonist	DAX1 inh-2	hcDAF12 agonist	hgDAF12 agonist
COc1ccc(Br)c(-c2nnc(CS(=O)(=O)c3ccccc3)o2)c1	1	-1	0	0	11*
O=C(NC1CCCCN(Cc2ccc(Cl)cc2)C1=O)c1ccccn1 (stereo not drawn)	-1	-1	/	-3	-1
CC(C)(C)N(NC(=O)Nc1cccc(F)c1)C(=O)c1ccccc1Cl	0	-1	/	0	0
Cc1cc(NS(=O)(=O)c2ccc(NC(=O)Cc3ccc(Cl)c(F)c3)cc2)no1	-1	-2	/	-3	-1
CCOc1ccc(C2N(c3ccc(Cl)cc3)C(=O)C3CCCN32)cc1OC (stereo not drawn)	2	-1	1	2	1
NC(=O)C1CCN(CC(O)COc2ccc(-c3ccccc3)cc2)CC1 (stereo not drawn)	1	0	5.6*	-2	-4
CC(C)Cc1nnc(NC(=O)c2cc3c(s2)CCC3)s1	1	-1	4	0	5
O=C(NS(=O)(=O)Nc1ccccn1)c1c[nH]c2ccccc12	0	1.0*	1	6	3
O=C(Cc1noc2ccccc12)Nc1ccccn1	1	0	4	2	11*
O=C1c2ccccc2CN2C(=O)c3ccccc3CN12	-1	0	1	0	1
O=C(Oc1cccc2ccccc12)c1ccccc1	2	-1	7.1*	0	3
COc1ccc2c(c1)CCCN2C(=O)C1CCCN(S(=O)(=O)c2cc(OC)ccc2OC)C1 (stereo not drawn)	-1	-2	/	-1	-1
O=[N+]([O-])c1ccc(N2CCN(c3ccccc3O)CC2)c(Cl)c1	-1	-2	-1	-1	4
CCC(C)N1C(=O)S/C(=C/c2ccc(N3CCOCC3)cc2C)C1=O (stereo not drawn)	-1	-2	2	-2	4
Cc1ccc(OCCCCCCN2CCNCC2)c(Br)c1	0	-1	4.7*	5.9*	4
COc1cc(NC(=O)c2cc(C(C)C)on2)c(OC)cc1Cl	0	0	0	4	2
CCOC(=O)c1ccc2nc(Nc3nc4ccc(F)cc4s3)sc2c1	-2	-2	-4	-1	-10
Cc1nc(-c2cc(-c3ccc(Cl)cc3)no2)cs1	1	-1	4.5*	0	3
C=CCNC(=O)c1ccsc1N	4.2*	-1	/	1	2
Cn1c(CNc2ccc(O)cc2)nc2ccccc21	0	0	1	0	-1
Cc1ccccc1Nc1nc(N)nc(COC(=O)c2ccco2)n1	2	0	3	3	12*
O=c1oc(-c2ccc(O)c(O)c2)cc2cc(O)cc(O)c12	2	1	7.6*	13*	9
COC(=O)c1ccc(-c2nc(O)c(C)s2)cc1	-1	-1	0	-1	-2
CN(C)c1ccc(P(=O)(OCc2ccccc2)C(O)c2ccccc2)cc1 (stereo not drawn)	0	-2	4.3*	0	-3
C=CCNC(=O)c1ccc(Cl)cc1Cl	-1	-1	0	3	1
SMILES	DAX1 inh-1	ssDAF12 agonist	DAX1 inh-2	hcDAF12 agonist	hgDAF12 agonist
CCc1ccc(CSc2nccn2-c2ccccc2)cc1	0	-1	0	-2	-2
CC(=O)N1[C@H](CO)[C@@H](c2ccccc2)[C@@H]1CN(C(=O)c1ccc(F)cc1)C(C)C	-1	-1	/	-2	1
CC1CCc2nn(CC(=O)N3CCc4ccccc43)cc2C1 (stereo not drawn)	1	0	4.6*	3	3
O=C(C[n+]1cc(-c2ccc(F)cc2)n2c1CCC2)c1cccs1	0	-1	6.7*	1	1
COCCNC(=O)C1CCCN(C(=O)c2cc(-c3ccccc3)cs2)CC1 (stereo not drawn)	1	-1	/	0	8
O=C(NC(=S)N1CCCc2ccccc21)c1ccc(Br)cc1	0	-1	0	5.9*	3
